Data as given in PubChem BioAssay.
Unmarked numbers belong to inactive results. Calls of active or inactive are those of the source.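 Rule for the calls: active = normalized viability below 100% at a tested concentration; inactive = the rest.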

Experiment: ovarian cancer cell viability with rucaparib, profiling panel, oncology-focused library, rucaparib conditional (AID 1508598)
Details: patient-derived ovarian cancer cells, CellTiter-Glo viability, 144 h; at 0.313 µM; OCI-P5x cells; with rucaparib 20 µM; active compounds read low; 100% = cells with rucaparib alone

Structure (SMILES)	viability
C[C@@]12CC[C@H]3c4ccc(O)cc4C[C@@H](CCCCCCCCCS(=O)CCCC(F)(F)C(F)(F)F)[C@H]3[C@@H]1CC[C@@H]2O (stereo not given in full)	122%
CC(=O)O[C@@]1(C(C)=O)CC[C@H]2[C@@H]3C[C@H](C)C4=CC(=O)CC[C@]4(C)[C@@H]3CC[C@@]21C	102%
CC(=O)O[C@]12CO[C@@H]1C[C@H](O)[C@]1(C)C(=O)[C@H](O)C3=C(C)[C@H](OC(=O)[C@H](O)[C@@H](NC(=O)OC(C)(C)C)c4ccccc4)C[C@](O)([C@H](OC(=O)c4ccccc4)C21)C3(C)C (stereo not given in full)	55.6% (active)
CCC1=CC2CN(C1)Cc1c([nH]c3ccccc13)[C@@](C(=O)OC)(c1cc3c(cc1OC)N(C)[C@H]1[C@@](O)(C(=O)OC)[C@H](OC(C)=O)[C@]4(CC)C=CCN5CC[C@@]31[C@H]54)C2 (stereo not given in full)	46.6% (active)
CC(=O)O[C@H]1C(=O)[C@@]2(C)C([C@H](OC(=O)c3ccccc3)[C@]3(O)C[C@H](OC(=O)[C@H](O)[C@@H](NC(=O)c4ccccc4)c4ccccc4)C(C)=C1C3(C)C)[C@]1(OC(C)=O)CO[C@@H]1C[C@H]2O (stereo not given in full)	57.9% (active)
